High-throughput results deposited in PubChem by National Center for Advancing Translational Sciences (NCATS).
Rows were chosen to be rich in hits. Some 17% of all compounds tested hit in one or more screens of this group.
TGFb SMAD3 inh – qHTS for Inhibitors of TGF-b. HepG2 CAGA-GFP TGF-b/SMAD3 reporter, GFP fluorescence, 18 h; TGF-beta stimulated, 500 pg/mL final. Potency, µM (top dose mostly 46.1 µM), without a hit: at the top dose activity, negative = inhibition, usual class: inhibitors. 410,000 tested, 1.2% active. AID 588855, 2011; also: % is scaled to controls: 0 for no effect and ±100 for the full control effect; nearly all actives have a fitted effect of over 65% in size
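Inhibition was scored as loss of TGF-beta-induced (500 pg/mL final, 18 hours, 37 degrees C) GFP in HEPG2 cells carrying a CAGA-GFP reporter, in DMEM with 1% FBS. Well GFP was summed per cell; Activity was normalised to unstimulated and stimulated DMSO wells, then concentration-response fitting.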
TDP1 cell CPT – qHTS for Inhibitors of human tyrosyl-DNA phosphodiesterase 1 (TDP1): qHTS in cells in presence of CPT | chicken DT40 Tdp1-/-;hTDP1 cells + 20 nM CPT, ATP luminescence, 48 h | Potency, µM (doses to about 46.2 µM), without a hit: at the top dose activity change, negative = growth inhibition, most hits filed as inhibitors | 420,000 tested, 12% active | AID 686979, 2013; also: % is scaled to controls: 0 for no effect and ±100 for the full control effect; nearly all actives have a fitted effect of over 55% in size
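Cell growth measured by CellTiter-Glo luminescence after a minimum 48 h, 37 C compound exposure with 20 nM CPT in Tdp1-knockout DT40 cells stably expressing hTDP1, seeded 400/well; qHTS titration format.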
HT1080NT lethal – qHTS for induction of synthetic lethality in tumor cells producing 2HG: qHTS for the HT-1080-NT fibrosarcoma cell line; HT-1080-NT fibrosarcoma viability, CellTiter-Glo ATP luminescence, 48 h; Potency, µM (titrated, usually from 46.1 µM), for the others: top-dose activity, negative = less viability, usual class: cytotoxic; 360,000 tested, 1.6% active;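 also: NT is the 2HG producing partner of a matched IDH1 knockdown line; 0% = DMSO-treated cells and -100% = media-only wells without cells; nearly all actives have a fitted effect of over 55% in size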
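Viability of the 2HG-overproducing fibrosarcoma line after 48 hours of compound exposure at 37 degrees C was determined by luminescence with CellTiter-Glo, and concentration-effect curves were then fitted and categorized.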
HepG2 tox – qHTS for Inhibitors of TGF-b: Cytotox Counterscreen; 410,000 tested, 0.76% active; Potency, µM (highest dose often 46.1 µM), inactives show top-dose activity change, negative = cytotoxicity, actives largely listed as cytotoxic; AID 588856, 2011; HepG2 CAGA-GFP viability, ATP luminescence, 18 h
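CellTiter-Glo luminescence gave cytotoxicity after 18 hours at 37 degrees C. The cells were HepG2 CAGA-GFP in 1% FBS DMEM, stimulated with 500 pg/mL TGF-beta after compound addition. %Activity was normalised to no-cell wells (complete cell-killing) and DMSO (no toxicity), and curves were fitted and classified.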
TDP1 cell noCPT – qHTS for Inhibitors of human tyrosyl-DNA phosphodiesterase 1 (TDP1): qHTS in cells in absence of CPT | Potency, µM (series often up to 46.2 µM), without a hit: at the highest dose activity change, negative = growth inhibition, usual class: inhibitors | DT40 Tdp1-/- hTDP1 cells, no CPT, ATP luminescence, 48 h | 420,000 tested, 15% active | AID 686978, 2013; also: % is scaled to controls: 0 for no effect and ±100 for the full control effect; nearly all actives have a fitted effect of over 55% in size
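Chicken DT40 Tdp1-/- cells complemented with human TDP1, screened without camptothecin (DMSO vehicle only), 400 cells/well. Compounds pin-transferred, cells incubated at 37 °C for at least 48 hr. Growth read as ATP-dependent luminescence (CellTiter-Glo, 30 min at RT).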
HT1080 IDH1KD tx – qHTS for induction of synthetic lethality in tumor cells producing 2HG: qHTS for the HT-1080-IDH1KD cell line; AID 686971, 2013; HT-1080 IDH1 knockdown viability, ATP luminescence, 48 h; Potency, µM (series often up to 46.1 µM), inactives show at the highest dose activity, negative = toxicity, actives largely listed as cytotoxic; 360,000 tested, 2% active;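 also: 0% = DMSO wells and -100% = cell-free medium wells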
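Cytotoxicity counter-line: IDH1KD HT-1080, 48 h, CellTiter-Glo. Curves classed by r2, magnitude and activity.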
Starred values were filed as active, the others as inactive; u = inconclusive; x = no result given; ! = not active in a repeat; [ ] = remark or other dose. Calls follow the shape of the dose curve; as a rule, active = well fitted curve in the direction sought with a large enough effect; inconclusive = small, poorly fitted or top-dose-only effect, or another doubt; inactive = no such curve, though single readings can be large; an effect the other way counts as inactive or inconclusive. Potency is read from the fitted curve at half-maximal effect.

SMILES	TGFb SMAD3 inh	TDP1 cell CPT	HT1080NT lethal	HepG2 tox	TDP1 cell noCPT	HT1080 IDH1KD tx
[O-][n+]1ccccc1/C=C/c1ccccc1	3.2%	4.7%	25.7%	-1.0%	-1.6%	5.2%
c1ccc(C(=C2CCCO2)c2ccccc2)cc1	1.3%	-6.9%	9.2%	6.9%	-6.4%	-0.2%
Clc1ccc(-c2csc3ncnc(Sc4nnnn4-c4ccccc4)c23)cc1	6.31µM*	3.55µM*	x	6.31µM*	2µM*	x
O=S1(=O)CC(N2CCC(Cc3ccccc3)CC2)CN1CCc1ccccc1 (centres undefined)	u	u	2.6%	-22.2%	20.6µM*	0.0%
CCOc1ccccc1NC(=O)c1nc(S(=O)(=O)Cc2ccccc2F)ncc1Cl	u	0.562µM*	x	-17.5%	u	x
COCCn1c(SCc2cnc(-c3ccccc3)s2)nnc1-c1ccncc1	-2.4%	20.6µM*	-5.8%	-39.6%	u	-16.6%
Nc1nc(N)c(C=Nc2ccc(Br)cc2)c(Nc2ccc(Br)cc2)n1	-0.2%	14.6µM*	-0.9%	3.6%	13µM*	1.4%
Cc1ccc(-n2ncc3c(SCc4ccccn4)ncnc32)c(C)c1	2.8%	u	u	-18.2%	16.4µM*	u
Cn1c(Sc2ccc(C(=O)O)cc2[N+](=O)[O-])nnc1-c1ccccc1	u	20.6µM*	3.1%	-3.8%	u	8.2%
CCOC(=O)C1CCCN(C(=O)C2CCN(S(=O)(=O)c3c(C)noc3/C=C/c3ccc(C)cc3)CC2)C1 (centres undefined)	0.0%	18.4µM*	x	-12.7%	u	x
CN(C)CCCNc1nccc(N2CCN(C)CC2)n1	-1.4%	-25.7%	x	-29.5%	-13.3%	x
CCn1nc(C)c(CN2CCCC(CO)(Cc3ccccc3)C2)c1C (centres undefined)	-14.0%	-20.0%	-9.4%	-10.5%	u	-4.4%
COc1ccc(C(=O)CSc2nc(SC)ns2)cc1OC	37.6%	-16.0%	-2.3%	27.0%	u	2.7%
C=CCN(c1ccccc1)S(=O)(=O)c1cccc(C(=O)Nc2ccc(N3CCOCC3)cc2)c1	-4.7%	9.2µM*	-15.3%	-2.6%	2.59µM*	u
COc1ccc(-c2[nH]c(-c3ccc(OC)c(OC)c3)nc2SCC(=O)Nc2ccccc2)cc1	u	16.4µM*	x	-17.7%	u	x
O=c1c2ccccc2cnn1Cc1ccc(Cl)c(Cl)c1	-0.7%	-6.0%	-17.2%	-21.8%	u	-11.1%
CCCN(CCC)C(=O)C1CCN(c2cc(C)nc3c(-c4ccc(OC)c(OC)c4)c(C)nn23)CC1	9.2%	18.4µM*	-2.9%	-27.9%	16.4µM*	1.0%
O=C(O)C(c1ccccc1)C(O)C1CCCC1 (centres undefined)	u	11.8%	13.3%	-1.9%	1.4%	11.6%
Cc1ccccc1C(=O)Nc1cccc(-c2cn3cccnc3n2)c1	29.6%	u	x	0.3%	u	x
COc1ccccc1NC(=O)c1cccc(NC(=O)c2ccco2)c1	10.9%	-23.4%	7.5%	4.7%	u	-3.6%
Cc1ccc2[nH]c(=O)c(CN(CCCN(C)C)C(=S)NCCc3ccccc3)cc2c1	u	u	18.4µM*	-74.5%	u	18.4µM*
COc1ccc(C(=O)Nc2c(-c3cccs3)c(=O)c3ccccc3n2C)cc1	0.7%	23.1µM*	-6.3%	-17.0%	20.6µM*	-1.9%
CC(=O)Nc1ccc(/C=C2\C=C(C(O)c3ccc(NC(C)=O)cc3)c3ccccc32)cc1 (centres undefined)	u	20µM*	x	-52.4%	10µM*	x
COc1ccc2[nH]cc(C(=O)NCCc3ccccc3)c(=O)c2c1	-10.0%	-26.3%	-6.4%	-3.1%	18.4µM*	-0.4%
COc1ccc2c(=O)c(C(=O)NCc3ccccc3)c[nH]c2c1	-22.9%	-23.7%	-24.2%	-2.0%	u	-28.8%
SMILES	TGFb SMAD3 inh	TDP1 cell CPT	HT1080NT lethal	HepG2 tox	TDP1 cell noCPT	HT1080 IDH1KD tx
CCn1c(C(=O)OC)cc2c1ccn2-c1ccc(F)cc1	11.1%	18.4µM*	5.0%	12.6µM*	13µM*	u
COc1ccccc1NC(=O)c1ccc(NC(=O)c2ccco2)cc1	3.5%	u	-5.6%	-2.2%	16.4µM*	-1.9%
O=C(COC(=O)CC1c2ccccc2CCN1S(=O)(=O)c1ccc(F)cc1)Nc1ccccc1 (centres undefined)	-2.4%	u	-2.9%	2.0%	u	-1.6%
O=C(NCc1cc(Cl)cc(Cl)c1)c1ccc2sc([C@H]3C[C@H](O)[C@@H](CO)O3)nc2c1	10.6%	20.6µM*	-24.5%	-8.4%	u	-0.6%
CCc1ccc(C2CC(=O)N(c3cccc(C(F)(F)F)c3)C3=C2C(=O)OC3)cc1 (centres undefined)	5.0%	7.8%	x	-15.7%	-5.9%	x
COc1ccc(C(=O)Nc2nc3nc(C)c(Cl)c(=O)n3[nH]2)cc1	-19.7%	3.3%	x	-2.5%	-8.7%	x
CNC(=S)NCc1ccc2[nH]c(C)cc2c1	26.1%	2.2%	2.9%	26.7%	-13.0%	1.9%
CC1=C(/C=C/C(C)=C/C=C/C(C)=C\C(=O)O)C(C)(C)CCC1	-1.4%	u	-0.2%	-22.4%	23.1µM*!	-17.1%
COc1ccc2c(c1)c(=O)c(C(=O)c1ccccc1)cn2Cc1ccc(C)cc1	-22.3%	u	u	-27.1%	16.4µM*	u
Cc1cccc(N(Cc2ccccc2)C(=O)c2cc(S(=O)(=O)N3CCOCC3)ccc2Cl)c1	u	14.6µM*	-21.0%	-7.2%	14.6µM*	-21.0%
CCOC(=O)c1[nH]c2c(c1C)C(=O)CC(c1ccc(OC)c(OC)c1)C2 (centres undefined)	-6.0%	2.4%	1.6%	-8.8%	-33.9%	2.7%
Cc1onc(-c2ccccc2Cl)c1C(=O)N1CCN(C/C=C/c2ccccc2)CC1	u	u	8.7%	-43.4%	10µM*	-26.4%
COc1ccccc1CNC(=O)C1(C)CCN1Cc1ccc2ccccc2c1 (centres undefined)	u	-94.5%	u	-33.5%	-97.6%	u
